High-throughput results from PubChem.
Rows were chosen to be rich in hits. Some 10% of all compounds tested hit in one or more screens of this group.
HEK cytotox – cytotoxic compounds in HEK 293 cells; HEK 293 viability, ATP luminescence (CellTiter-Glo), 48-72 h; Potency, µM (doses to about 115 µM), actives largely listed as inhibitors; AID 1345083; 6.6% of 94,000 active; also: nearly all actives have a fitted effect of over 60% in size
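Cytotoxicity was scored by loss of ATP-coupled luminescence (CellTiter-Glo) in HEK 293 cells. Compound treatment ran 48 or 72 hr at 37 degree Celsius, 5% CO2, 95% humidity.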
hNpr1 antagonist – human Npr1 receptor antagonism; HEK293 hNpr1 GloSensor cGMP, ANP-stimulated luminescence; Potency, µM (series often up to 46.3 µM), actives largely listed as inhibitors; 1.6% of 76,000 active; calls by dose curve; also: nearly all actives have a fitted effect of over 60% in size
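Compound pre-incubated 30 min at room temperature on GloSensor-loaded HEK293 cells stably carrying hNpr1 and the pGS-40F cGMP biosensor. Stimulation uses hNppA at 0.1 nM final; luminescence is taken at baseline and 20 min post-agonist.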
3T3 cytotox – cytotoxic compounds in NIH 3T3 cells. NIH 3T3 viability, CellTiter-Glo ATP luminescence, 48-72 h. Potency, µM (top dose mostly 96.7 µM), usual class: inhibitors. AID 1345082. 4.3% of 94,000 active; also: nearly all actives have a fitted effect of over 55% in size
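Mouse fibroblast NIH 3T3 cells, 400 per well, received compound via pintool and were incubated for 48 or 72 hr prior to CellTiter-Glo ATP luminescence measurement.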
FLuc inh – Photinus pyralis luciferase inhibition; P08659; purified P. pyralis luciferase, luminescence, biochemical; Potency, µM (highest dose often 115 µM), most hits filed as inhibitors; 2.5% of 76,000 active; also: nearly all actives have a fitted effect of over 65% in size
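Inhibitors were tested against purified firefly luciferase in a biochemical, low-substrate format (both substrates at 10uM) and luminescence measured with a CCD imager.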
GPT2 inhibitor – blocks human glutamate pyruvate transaminase 2. Q8TD30. Recombinant GPT2, coupled pyruvate oxidase/HRP Amplex Red fluorescence. Potency, µM (highest dose often 57.7 µM), most hits filed as inhibitors. 0.25% of 100,000 active; also: nearly all actives have a fitted effect of over 60% in size
Target sequence (Q8TD30 whole entry, looked up): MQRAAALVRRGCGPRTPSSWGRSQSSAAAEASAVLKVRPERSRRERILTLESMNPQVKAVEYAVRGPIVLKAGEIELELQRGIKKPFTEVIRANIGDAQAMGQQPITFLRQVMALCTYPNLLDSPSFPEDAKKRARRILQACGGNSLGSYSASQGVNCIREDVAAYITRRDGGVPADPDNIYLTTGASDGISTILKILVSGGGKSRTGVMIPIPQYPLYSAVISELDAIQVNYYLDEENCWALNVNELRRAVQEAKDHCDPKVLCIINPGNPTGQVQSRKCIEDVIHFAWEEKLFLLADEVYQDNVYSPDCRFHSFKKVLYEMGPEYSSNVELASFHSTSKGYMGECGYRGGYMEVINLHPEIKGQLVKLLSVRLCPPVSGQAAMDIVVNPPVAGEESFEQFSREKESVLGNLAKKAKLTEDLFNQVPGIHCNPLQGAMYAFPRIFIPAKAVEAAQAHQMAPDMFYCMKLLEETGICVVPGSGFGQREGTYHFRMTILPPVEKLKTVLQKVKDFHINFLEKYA
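Recombinant GPT2 (10ng/uL) with 250uM a-KG and 2mM L-alanine, 30 min at room temperature, in HEPES pH 7.5 buffer. Pyruvate detected by pyruvate oxidase/HRP/Amplex Red fluorescence after 30 min in the dark; AOA (50uM) as positive control.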
Npr1 antag conf – hNpr1 antagonism, confirmation assay | 76% of 1,400 active | shares compounds with hNpr1 antagonist | HEK293 hNpr1 cGMP GloSensor luminescence, ANP-stimulated | Potency, µM (series often up to 57.6 µM), usual class: inhibitors; calls by dose curve; also: nearly all actives have a fitted effect of over 70% in size
Npr2 selectivity – selectivity test of Npr1 antagonists against human Npr2; shares compounds with hNpr1 antagonist; HEK293 hNpr2 GloSensor cGMP luminescence, CNP-stimulated; Potency, µM (top dose mostly 57.6 µM), hits mostly inhibitors; 67% of 1,400 active; AID 1347046; calls by dose curve; also: nearly all actives have a fitted effect of over 70% in size
FLuc inh counter – inhibits firefly luciferase, false Npr1 antagonist flag; shares compounds with hNpr1 antagonist; purified FLuc enzyme, luminescence, Km substrate; Potency, µM (titrated, usually from 57.6 µM), hits mostly inhibitors; 0.7% of 1,400 active; AID 1347047; also: series mostly up to about 58 µM
GloSensor ctrl – counter-screen for Npr1 antagonists: GloSensor control cell line. shares compounds with hNpr1 antagonist. HEK293 GloSensor cGMP, SNP-stimulated, luminescence. Potency, µM (doses to about 57.6 µM), most hits filed as inhibitors. 69% of 1,400 active; calls by dose curve; also: nearly all actives have a fitted effect of over 70% in size
Of the large screens only hits and unclear results are named; the others gave an inactive call (follow-up assays come after a bar, where shown). Unless noted, calls follow the shape of the dose curve; as a rule, active = well fitted curve in the direction sought with a large enough effect; inconclusive = small, poorly fitted or top-dose-only effect, or another doubt; inactive = no such curve, though single readings can be large; an effect the other way counts as inactive or inconclusive.

CC1=NS(=O)(=O)N(C)C=C1C(=O)OCc1noc(-c2ccccc2F)n1	hNpr1 antagonist 11.2µM, 3T3 cytotox inconclusive | Npr1 antag conf 19.3µM | Npr2 selectivity 17.2µM | FLuc inh counter inactive | GloSensor ctrl 13.7µM
CN(C)C[C@@H]1CN(Cc2ccccn2)C[C@H]1NS(=O)(=O)c1ccccc1F	HEK cytotox inconclusive
CC(=O)N1CCC(N2CC[C@H](c3nc4ccccc4s3)C2)CC1	FLuc inh inconclusive
CCCn1cc2c3c(cccc31)CN(C(=O)c1cccc(C#N)c1)CC2	HEK cytotox inconclusive, 3T3 cytotox inconclusive
O=C(c1cccc(F)c1)N1CC(Oc2ccc(-c3noc(C4CCOCC4)n3)cc2)C1	HEK cytotox inconclusive, hNpr1 antagonist 6.31µM, 3T3 cytotox inconclusive | Npr1 antag conf 4.32µM | Npr2 selectivity 5.44µM | FLuc inh counter inactive | GloSensor ctrl 3.43µM
Cc1ccc(C)c(C(O)Cn2ccn3nc(-c4cccc(Br)c4)cc3c2=O)c1 (stereo not drawn)	HEK cytotox inconclusive, 3T3 cytotox inconclusive
Cn1nccc1C(=O)N1CCC2(CC1)OCCN(Cc1ccccc1F)C2=O	HEK cytotox inconclusive, hNpr1 antagonist 31.6µM | Npr1 antag conf 35.3µM | Npr2 selectivity 31.4µM | FLuc inh counter inactive | GloSensor ctrl 31.4µM
O=S(=O)(c1ccccc1)N1CCC(CCc2nc(C3CCOCC3)no2)CC1	HEK cytotox inconclusive, 3T3 cytotox inconclusive (no result: hNpr1 antagonist, FLuc inh)
Cc1nc(N2CCC(C(=O)NC3CCCCCC3)CC2)cc(C(F)(F)F)n1	HEK cytotox inconclusive, hNpr1 antagonist inconclusive, GPT2 inhibitor inconclusive | Npr1 antag conf 14µM | Npr2 selectivity 12µM | FLuc inh counter inactive | GloSensor ctrl 9.7µM
Cc1ccc(C(=O)N[C@H]2CO[C@H]3[C@@H]2OC[C@@H]3Nc2nccc(-c3ccc4c(c3)OCO4)n2)cc1	HEK cytotox inconclusive, 3T3 cytotox inconclusive, GPT2 inhibitor inconclusive
COCCN1C[C@H]2CN(C)c3ccccc3[C@@H]2N(C(=O)c2ccc(OC)cc2)CCC1=O	HEK cytotox inconclusive (no result: hNpr1 antagonist, FLuc inh)
O=C(CNC(=O)c1ccc(-c2cnc3ccccc3c2)cc1)NCc1ccc(Cl)cc1	none (no result: hNpr1 antagonist, FLuc inh)
COc1ccc(C(=O)N2CCC3(C2)C(=O)N(c2ccccc2)c2ccccc23)cc1 (stereo not drawn)	HEK cytotox inconclusive (no result: hNpr1 antagonist, FLuc inh)
COc1ccc(C(=O)N2CCC3(CC2)N=C(c2ccc(Cl)cc2)NO3)cc1	HEK cytotox inconclusive, hNpr1 antagonist 10µM | Npr1 antag conf 17.2µM | Npr2 selectivity 19.3µM | FLuc inh counter inactive | GloSensor ctrl 9.68µM
COc1ccccc1CNC(=O)C1CCN(c2nccc(Nc3ccccc3F)n2)CC1	HEK cytotox inconclusive, 3T3 cytotox inconclusive (no result: hNpr1 antagonist, FLuc inh)
COc1ccccc1Nc1ccnc(N2CCC(C(=O)NCc3ccc(F)cc3)CC2)n1	HEK cytotox inconclusive, 3T3 cytotox inconclusive (no result: hNpr1 antagonist, FLuc inh)
O=c1cc(-c2cccnc2)oc2c(NCC3CCOCC3)nccc12	3T3 cytotox inconclusive
CC1(CCCCc2ccccc2)COc2ccc(C(=O)N3CC(O)C3)cc2N1 (stereo not drawn)	HEK cytotox inconclusive, hNpr1 antagonist 35.5µM, 3T3 cytotox inconclusive | Npr1 antag conf 39.6µM | Npr2 selectivity 35.3µM | FLuc inh counter inactive | GloSensor ctrl 31.4µM
Cc1noc(C)c1C(=O)N1CCN(c2ccc3nnc(C4CC4)n3n2)CC1	none (no result: hNpr1 antagonist, FLuc inh, GPT2 inhibitor)
FC(F)(F)c1cccc2c(N3CCOC(C(F)(F)F)C3)ccnc12 (stereo not drawn)	HEK cytotox inconclusive, hNpr1 antagonist 10µM | Npr1 antag conf 24µM | Npr2 selectivity inconclusive | FLuc inh counter inactive | GloSensor ctrl 19µM
O=C(Nc1ccc(Oc2ccccc2)cc1)O[C@@H]1CO[C@H]2[C@@H]1OC[C@@H]2NC(=S)Nc1cccc2ccccc12	HEK cytotox inconclusive, hNpr1 antagonist 10µM, 3T3 cytotox inconclusive | Npr1 antag conf 5.44µM | Npr2 selectivity 6.85µM | FLuc inh counter inactive | GloSensor ctrl 6.11µM
COc1cccc(N2CCN(c3nc(C(=O)NCc4ccncc4)cs3)CC2)c1	HEK cytotox 35µM, hNpr1 antagonist inconclusive, 3T3 cytotox inconclusive | Npr1 antag conf 27µM | Npr2 selectivity 22µM | FLuc inh counter inactive | GloSensor ctrl 27µM
COc1ncccc1-c1cc(C(=O)NCCN(C)C)c2c(c1)ncn2C	none (no result: HEK cytotox, hNpr1 antagonist, 3T3 cytotox, FLuc inh, GPT2 inhibitor) | Npr1 antag conf inactive | Npr2 selectivity inactive | FLuc inh counter inactive | GloSensor ctrl inactive
Cc1cc(-c2nc(C3CCOCC3)nn2Cc2ccccc2C)c(C)o1	HEK cytotox inconclusive, 3T3 cytotox inconclusive
O=S(=O)(N[C@H]1CO[C@H]2[C@@H]1OC[C@@H]2Nc1nccc(-c2ccc3c(c2)OCO3)n1)c1ccc2ccccc2c1	HEK cytotox inconclusive, hNpr1 antagonist 13µM | Npr1 antag conf 24µM | Npr2 selectivity inconclusive | FLuc inh counter inactive | GloSensor ctrl inconclusive
COCc1nc(-c2ccc(OC3CCN(C(=O)c4nn(C)c5ccccc45)C3)cc2)no1 (stereo not drawn)	HEK cytotox inconclusive, hNpr1 antagonist 11.2µM, 3T3 cytotox inconclusive | Npr1 antag conf 19.3µM | Npr2 selectivity 19.3µM | FLuc inh counter inactive | GloSensor ctrl 19.3µM
COc1ccc(CN2CC3(CCN(C(=O)c4cn[nH]c4-c4ccc(F)cc4)CC3)C2=O)cc1	HEK cytotox 28µM, hNpr1 antagonist 11µM, 3T3 cytotox inconclusive | Npr1 antag conf 14µM | Npr2 selectivity 19µM | FLuc inh counter inactive | GloSensor ctrl 12µM
O=C(Nc1ccccc1)N1CCn2c(nn(-c3ccc(C(F)(F)F)cc3)c2=O)C1	HEK cytotox 44.7µM, hNpr1 antagonist inconclusive, 3T3 cytotox inconclusive | Npr1 antag conf inconclusive | Npr2 selectivity inconclusive | FLuc inh counter inactive | GloSensor ctrl inconclusive
O=C(NCc1cccs1)c1nc(-c2cccnc2)c2cnccn12	HEK cytotox inconclusive, 3T3 cytotox inconclusive
Cc1cc2c(N3CCC(NCc4noc(C5CCC5)n4)CC3)ncnc2s1	HEK cytotox inconclusive, hNpr1 antagonist 2µM, 3T3 cytotox inconclusive | Npr1 antag conf 1.53µM | Npr2 selectivity 3.06µM | FLuc inh counter inactive | GloSensor ctrl 1.72µM
CC(C)c1ccc(CC(=O)N2CCCc3ncc(C(=O)Nc4cccnc4)cc32)cc1	HEK cytotox 8.91µM, hNpr1 antagonist 1.41µM, 3T3 cytotox 2.82µM | Npr1 antag conf 3.53µM | Npr2 selectivity 6.27µM | FLuc inh counter inactive | GloSensor ctrl 4.98µM
